RORg inh: blocks mouse ROR gamma transcriptional activity | P51450 | Drosophila S2 Gal4-RORgamma UAS-luciferase reporter, 20 h | Potency, µM (top dose mostly 53.6 µM), for inactives: top-dose activity change, negative = inhibition, hits mostly inhibitors | 310,000 compounds, 5.4% hits; also: potency is read from the fitted curve at half-maximal effect; nearly all actives have a fitted effect of over 60% in size
Target sequence (P51450 whole entry, looked up, the tested form may be a part): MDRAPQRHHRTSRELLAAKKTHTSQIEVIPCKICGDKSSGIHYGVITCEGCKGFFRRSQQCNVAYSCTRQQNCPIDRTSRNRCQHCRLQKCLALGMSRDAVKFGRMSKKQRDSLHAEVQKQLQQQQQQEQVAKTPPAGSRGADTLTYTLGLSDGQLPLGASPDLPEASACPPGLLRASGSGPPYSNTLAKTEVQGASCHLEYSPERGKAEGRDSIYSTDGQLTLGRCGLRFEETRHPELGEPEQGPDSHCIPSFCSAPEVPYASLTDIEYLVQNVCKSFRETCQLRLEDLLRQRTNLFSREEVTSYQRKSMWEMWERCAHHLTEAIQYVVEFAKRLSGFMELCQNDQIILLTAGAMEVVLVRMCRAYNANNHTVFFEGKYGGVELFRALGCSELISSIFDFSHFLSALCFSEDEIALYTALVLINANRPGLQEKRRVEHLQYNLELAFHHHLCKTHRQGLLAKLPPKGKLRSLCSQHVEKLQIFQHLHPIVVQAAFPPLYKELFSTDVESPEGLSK
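In this cell-based reporter format, copper sulfate (700 uM final) drives Gal4–ROR gamma fusion expression from a metallothionein promoter in Drosophila Schneider cells; compounds preincubated 1 hr, reporter read after 20 hr at ambient temperature.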
DT40 TDP1 CPT: growth inhibition of DT40 Tdp1-/-;hTDP1 cells with camptothecin (screen for TDP1 inhibitors). chicken DT40 Tdp1-/-;hTDP1 cells + 20 nM CPT, ATP luminescence, 48 h. Potency, µM (series often up to 46.2 µM), for the others: at the top dose activity change, negative = growth inhibition, most hits filed as inhibitors. 420,000 compounds, 12% hits; also: potency is read from the fitted curve at half-maximal effect; nearly all actives have a fitted effect of over 55% in size
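Cell growth measured by CellTiter-Glo luminescence after a minimum 48 h, 37 C compound exposure with 20 nM CPT in Tdp1-knockout DT40 cells stably expressing hTDP1, seeded 400/well; qHTS titration format.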
TDP1 cell noCPT: qHTS for Inhibitors of human tyrosyl-DNA phosphodiesterase 1 (TDP1): qHTS in cells in absence of CPT. DT40 Tdp1-/- hTDP1 cells, no CPT, ATP luminescence, 48 h. Potency, µM (doses to about 46.2 µM), for the others: top-dose activity change, negative = growth inhibition, actives largely listed as inhibitors. 420,000 compounds, 15% hits; also: potency is read from the fitted curve at half-maximal effect; nearly all actives have a fitted effect of over 55% in size
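Cells were dispensed at 400 per well, compounds added by pin tool, plates incubated ≥48 hr at 37 °C, then CellTiter-Glo added for 30 min at room temperature before luminescence reading. Line: DT40 Tdp1-/- complemented with hTDP1; camptothecin omitted.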
VP16 counter: counter-screen for ROR gamma inhibitors: Gal4-VP16 reporter; AID 2546; 310,000 compounds, 3.5% hits; Drosophila S2 Gal4-VP16 UAS-luciferase, luminescence, 20 h; Potency, µM (doses to about 53.6 µM), for the others: at the top dose activity, negative = inhibition, hits mostly inhibitors;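 also: Gal4-VP16 expression switched on by copper sulfate through the metallothionein promoter; potency is read from the fitted curve at half-maximal effect; nearly all actives have a fitted effect of over 50% in size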
LDHA block: inhibitors of human lactate dehydrogenase A; P00338; purified LDHA, NADH/diaphorase-resazurin fluorescence; stronger effect = lower value; activity change, % (values are at about 110 or 230 µM); 480,000 compounds, 0.15% hits; in the data active = activity change below about -30%; inconclusive = mostly about -25% to -30%;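 also: plate controls were DMSO wells for no effect and wells without enzyme for full effect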
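Human LDH5 (2 nM) was incubated with 0.06 mM NADH and 0.2 mM pyruvate for 5 min at room temperature in Tris pH 7.4. Remaining NADH was coupled through diaphorase/resazurin, and resorufin fluorescence was read at 0 and 20 min.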
IL-1B inflam inh: inflammasome signaling inhibition, IL-1 beta readout | THP-1 LPS/ATP IL-1B secretion, AlphaLISA, 16 h; stronger effect = lower value | activity change, % at 57.5 µM | 360,000 compounds, 4.7% hits | AID 743279; in the data active = activity change below about -50%; inconclusive = mostly about -30% to -49%
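Secreted IL-1B measured by AlphaLISA bead assay after 16 h compound exposure of THP-1 cells; compounds (final up to 57.5 uM) added 1 h before LPS (250 ng/mL) and ATP (1.25 mM) stimulation; lower signal means less secretion.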
* = called active by the depositor; ? = inconclusive; / = no result given; [ ] = remark or other dose. This is a sample that favours compounds with a hit; in the whole collection about 18% have one here. Unless noted, calls follow the shape of the dose curve; as a rule, active = well fitted curve in the direction sought with a large enough effect; inconclusive = small, poorly fitted or top-dose-only effect, or another doubt; inactive = no such curve, though single readings can be large; an effect the other way counts as inactive or inconclusive. Unless noted, % is scaled to controls: 0 for no effect and ±100 for the full control effect.

SMILES	RORg inh	DT40 TDP1 CPT	TDP1 cell noCPT	VP16 counter	LDHA block	IL-1B inflam inh
COc1c(C)cccc1C(=O)Nc1sc2c(c1C(N)=O)CCCC2	/	/	/	/	1.1	/
COC(=O)CCN(C1CCCCC1)S(=O)(=O)c1ccc(S(=O)(=O)N2CCCCC2)cc1	29.0%	29.1µM*	12.6µM*	8.7%	-1.3	-13.1
OB(O)c1cccc2c1sc1ccccc12	/	/	/	/	9.4	/
CCOCN(C(=O)CSc1nc2ccccc2[nH]1)c1c(C)cccc1CC	/	14.6µM*	23.1µM*	/	8.4	/
CCOC(=O)Cn1nc(C)c(NC(=O)COc2ccc([N+](=O)[O-])cc2)c1C	-12.5%	18.6%	16.8%	6.2%	-10.9	10.9
O=C(CCCC(=O)Nc1cccc(Br)c1)N/N=C/c1cc([N+](=O)[O-])ccc1O	?	5.8µM*	5.17µM*	10µM*	0.3	45.6
CCOc1ccc(NC(=O)c2c(NCc3cccs3)sc3c2CCCCC3)cc1	/	?	23.1µM*	/	1.0	/
O=C(C(Sc1nncn1-c1ccccc1F)c1ccccc1)N1CCCCC1 (stereo not drawn)	/	/	/	/	-3.9	/
Cc1cc(=O)n2nc(N3CCCC3C(=O)Nc3cccc(Cl)c3C)sc2n1 (stereo not drawn)	15.8µM*	-6.5%	-21.7%	3.3%	1.6	14.0
O=C(NC(NC(=S)Nc1ccc(Cl)cc1)C(Cl)(Cl)Cl)c1ccco1 (stereo not drawn)	?	?	?	-5.7%	3.7	-101.8*
CCOc1ccc(-c2cc3ccccc3[nH]2)cc1	/	/	/	/	5.9	/
CC(C)C(=O)N1CCN(c2ccc(NC(=O)COc3ccccc3[N+](=O)[O-])cc2)CC1	27.5%	14.6µM*	18.4µM*	-1.6%	0.7	-90.2*
COc1ccc(C(=O)Nc2ccc3oc(-c4ccccc4)cc(=O)c3c2)cc1	/	/	/	/	5.1	/
Nc1ccc(S(=O)(=O)Nc2nc(-c3ccccc3)cc(-c3ccccc3O)n2)cc1	/	-23.6%	-16.0%	/	-1.9	17.2
c1ccc(C2C3=C(Nc4ncnn42)c2ccccc2CCC3)cc1 (stereo not drawn)	10µM*	6.6%	-4.3%	?	2.6	-3.4
CCOC(=O)N1CCC(NC(=O)C2CCN(C(=O)c3cc4sccc4n3CC)CC2)CC1	?	?	16.4µM*	?	-3.1	5.8
CN(Cc1ccccc1)CC(O)COc1ccc(CNCc2cccnc2)cc1 (stereo not drawn)	9.0%	23.1µM*	?	-1.2%	0.2	-13.6
C=CCN(C(=O)Cn1nc(C)n2c(cc3cc(C)ccc32)c1=O)c1ccccc1	7.3%	?	?	-4.9%	-7.1	-20.3
O=C(/C=C/c1ccccc1)NC(=S)NNC(=O)c1cccnc1	10µM*	13µM*	5.8µM*	?	5.3	-2.9
COC(=O)c1cc(Br)c(=O)n(CCC2=CCCCC2)c1	-39.4%	20.6µM*	?	1.2%	0.3	16.7
CC(CNC(=O)c1ccc(C(C)(C)C)cc1)NC(=O)c1ccc(C(C)(C)C)cc1 (stereo not drawn)	/	/	/	/	-23.2	/
COc1ccccc1NC(=S)N1CCC(c2nc3cc(C)c(C)cc3[nH]2)CC1	-2.9%	?	?	2.5%	-0.9	-0.6
Cn1c(Oc2ccccc2Cl)c(C#N)c(=O)n(C)c1=O	/	/	/	/	6.9	/
CO[C@H]1/C=C\O[C@@]2(C)Oc3c(C)c(O)c4c(O)c(c(C=NN5CCN(C6CCCC6)CC5)c(O)c4c3C2=O)NC(=O)C(C)=CC=C[C@H](C)[C@H](O)[C@@H](C)[C@@H](O)[C@@H](C)[C@H](OC(C)=O)[C@H]1C	/	5.62µM*	3.16µM*	/	15.5	/
CCCCC1=CC2=C(c3ccco3)C(=O)C(C)(OC(=O)c3ccc(OC)cc3)C(=O)C2=CN1Cc1ccccc1 (stereo not drawn)	-34.0%	5.17µM*	4.61µM*	3.6%	13.4	2.9
SMILES	RORg inh	DT40 TDP1 CPT	TDP1 cell noCPT	VP16 counter	LDHA block	IL-1B inflam inh
Clc1ccc(OCCn2cnc3ccccc32)cc1	3.98µM*	23.1µM*	18.4µM*	10.0%	-5.2	0.0
CCCNC(=O)C1CC(=O)N(c2ccc(OCc3ccc(Cl)cc3)cc2)C1 (stereo not drawn)	7.6%[1.91 µM]	?	8.2µM*	-8.3%	-8.5	15.0
CCN(CC)CCNc1nc(C23CC4CC(CC(C4)C2)C3)cs1	/	/	/	/	4.2	/
COc1ccc(C(=O)C2CCCN(Cc3cccn3-c3nccs3)C2)cc1F (stereo not drawn)	-7.8%	23.1µM*	20.6µM*	1.5%	0.9	-83.8*
NCC(O)c1ccc(O)c(O)c1 (stereo not drawn)	/	3.0%	11.5%	/	1.4	17.3
CCOc1ccc(NC(=O)CN2CCN(CC(=O)Nc3ccccc3OCC)CC2)cc1	/	16.4µM*	20.6µM*	/	-1.3	/
CCc1ccc2c(c1)C1(NN=C(c3ccc(C)cc3)S1)C(=O)N2 (stereo not drawn)	3.98µM*	16.4µM*	8.2µM*	3.55µM*	0.0	-100.0*
COc1cccc(C(O)c2nc(-c3cccc(C(F)(F)F)c3)cs2)c1 (stereo not drawn)	/	-85.2%	0.581µM*	/	-0.7	14.4
C/C(CCc1ccc2c(c1)OCO2)=N\N=C1\NC(=O)CC(C(=O)Nc2ccccc2F)S1 (stereo not drawn)	11.2µM*	-8.7%	-17.1%	?	-10.1	32.5
COCCCNC(=O)Cc1c(C)c2c(OC)cc(C)cc2oc1=O	/	/	/	/	9.7	/
CCC(=O)Nc1ccc(C(=O)CSc2nnc(-c3ccc(NS(=O)(=O)CC)cc3)o2)cc1OC	9.5%	1.64µM*	1.16µM*	-4.1%	-0.2	3.0
Nc1ccccc1C(=O)/C=C\c1ccc2c(c1)OCO2	19.5%[10 µM]	/	/	-1.4%[10 µM]	/	/
O=C(Cc1n[nH]c(=O)c2ccccc12)NCCOc1cccc(Cl)c1	/	/	/	/	5.9	/
O=C(COc1ccc2c(c1)OCO2)NC12CC3CC(CC(C3)C1)C2	?	?	?	3.0%	0.1	-28.2
COc1ccccc1CNC(=O)C1CCCN(c2nn3cc(-c4ccc(C)cc4)nc3s2)C1 (stereo not drawn)	/	/	/	/	-1.5	/
O=C(Nc1ccc(Cc2ccc(NC(=O)Nc3cccnc3)cc2)cc1)Nc1cccnc1	/	-16.0%	-13.1%	/	-4.4	-24.9
Brc1ccccc1Cn1cnc2ccccc21	?	?	20.6µM*	?	-3.6	10.5
N#CCOC(=O)c1cc(S(=O)(=O)N2CCCCC2)ccc1N1CCOCC1	/	-23.4%	16.2%	/	-3.8	-7.3
NC(=O)COC(=O)c1cc(S(=O)(=O)N2CCOCC2)ccc1N1CCCCC1	-18.4%	-9.4%	-24.9%	-13.3%	-0.4	11.2
O=C(NC(=S)N1CCCCC1)C12CC3CC(CC(C3)C1)C2	7.08µM*	-4.9%	?	12.6µM*	-8.9	-17.6
C/C(=N\NC(=O)c1c(C)nc2ccccn12)c1ccco1	-2.7%	11.0%	3.7%	-1.2%	-2.3	0.0
Cc1cccc(OCc2nc3ccccc3c(=O)n2N)c1	26.8%	?	29.1µM*	18.0%	0.3	-22.7
CN=c1scc(C)n1/N=C/c1ccc(O)c(O)c1O	2.24µM*	16.4µM*	18.4µM*	7.08µM*	32.6	?
N#CC1(NC(=O)CSc2ncc(-c3ccc(F)cc3)o2)CCCCC1	/	/	/	/	-1.7	/

Screening data (PubChem BioAssay)
